Shown are actives, neighbours in structure and some others; about 12% of the full set was active somewhere.
SARS PLpro yeast = inhibitors of SARS-CoV papain-like protease in yeast; S. cerevisiae expressing SARS-CoV PLpro, growth rescue; Potency, µM (top dose mostly 32.9 µM), usual class: activators; actives 0.19% (n = 330,000); AID 485353; further: nearly all actives have a fitted effect of over 55% in size
NS1 function inh = inhibitors of influenza NS1 protein function | Potency, µM (top dose mostly 46.1 µM) | actives 0.4% (n = 270,000) | AID 2326; further: actives are rising curves; nearly all actives have a fitted effect of over 50% in size
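A cell-based growth assay was used: compounds that relieve NS1-induced slow growth of budding yeast raise OD600. Assay medium was yeast nitrogen base with ammonium sulphate and -URA supplement, pH 6.0, with 2% galactose.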
Shiga toxin inh = inhibitors of Shiga toxin in Vero cells; Vero cells, Shiga toxin protein synthesis inhibition reporter; inhibition, % at 38.7 µM; actives 9.2% (n = 290,000); AID 2315; in the data active means inhibition mostly above about 28%, no sharp cut-off; inactive means mostly below about 43%
CHX counter = counter-screen hit for Shiga toxin inhibitors, cycloheximide; cell reporter, cycloheximide protein synthesis inhibition counterscreen; max response, %; actives 12% (n = 300,000); AID 2314; in the data active means max response mostly above about 13%, no sharp cut-off; inactive means mostly below about 14%; further: read at 38.3 µM for the half of the compounds with a filed dose
Of the large screens only hits and unclear results are named; the others gave an inactive call. Unless noted, the call rests on the fitted dose curve.

COc1ccc(CCCC(=O)NCc2ccccc2)cc1C	none
Nc1nonc1-n1nnc(C(=O)N/N=C/C=C/c2ccccc2)c1CSC1=NCCS1	Shiga toxin inh 43.1, CHX counter 16.7
CCOC(=O)N1N=C(c2ccccc2)CC1(O)C(F)(F)F (centres undefined)	Shiga toxin inh 101, CHX counter 49
COc1ccc(NC(=O)/C=C/c2ccccc2)c([N+](=O)[O-])c1	Shiga toxin inh 126, CHX counter 65
Cc1c(CC(=O)NC(C)C)c(=O)oc2cc3c(cc12)CCC(C)(C)O3	Shiga toxin inh 54, CHX counter 35
CCc1ccc(CN2C(=O)c3ccccc3C2C(=O)NC(C)CC)cc1 (centres undefined)	none
CN1CCc2c(sc3c2C(=O)NC(c2ccco2)N3)C1 (centres undefined)	none
COc1ccc2nc(NC(=O)c3ccc(NC(=O)C4CCCO4)cc3)sc2c1 (centres undefined)	CHX counter 19
CCCn1nnnc1NCc1ccc(C(C)C)cc1	none
O=C(Nc1ccc2c(c1)OCO2)c1cc(-c2ccc(O)cc2)on1	Shiga toxin inh 106.0, CHX counter 39.5
Cc1ccc(CN2[C@@H](c3ccccc3)COCCS2(=O)=O)cc1	none
CC1CCCC(C)N1CCCNC(=O)c1ccc2nc(N3CCCCC3)sc2c1 (centres undefined)	Shiga toxin inh 59, CHX counter 18
O=C(/C=C/Nc1ccccc1C(F)(F)F)c1ccco1	Shiga toxin inh 58.9, CHX counter 44.0
COc1cccc(-c2cc(C(=O)N3CCc4ccccc4C3)[nH]n2)c1	Shiga toxin inh 38.1, CHX counter 26.4
COc1ccc(/C=C/c2ccccc2)cc1[C@H]1[C@@H]2C=CCC[C@@]2(C)C(=O)N1Cc1ccccc1	NS1 function inh inconclusive, Shiga toxin inh 44, CHX counter 20
O=C(Nc1ccccc1F)c1ccc(C(=O)c2ccccc2)cc1	Shiga toxin inh 75, CHX counter 29
Cn1cc([N+](=O)[O-])c(C(=O)Nc2ccc(C(=O)N3CCCCC3)cc2)n1	Shiga toxin inh 29
CC(C)NC(=O)NC(=O)COC(=O)C1(C)CC1(Cl)Cl (centres undefined)	none (no result: NS1 function inh)
COc1ccc(-c2noc(CNS(=O)(=O)c3ccccc3)n2)cc1	CHX counter 16.9
O=C(COC(=O)Cn1cnc2ccccc2c1=O)NNC(=O)c1ccc(Br)cc1	none (no result: NS1 function inh, Shiga toxin inh, CHX counter)
COc1ccc2c(c1)C(=NN)c1cc(OC)ccc1-2	CHX counter 45
CC(CCN1C(Nc2ccccc2)=NC[C@@H]1C)c1ccccc1 (some centres undefined)	none
COc1cc(-c2nnc(CSc3nnc(N)s3)o2)cc(OC)c1OC	none
COc1ccc(-n2nc3ccc(NS(C)(=O)=O)cc3n2)cc1Cl	Shiga toxin inh 35, CHX counter 9.6
Cc1cccc2nc(CSCc3ccco3)cn12	Shiga toxin inh 82, CHX counter 31
O=C(Nc1ccc(Cl)cc1)C1CCN(C(=O)c2ccco2)CC1	none
CC(=O)Nc1ccc(C(=O)c2ccccc2)cc1	CHX counter 16.1
O=C(/C=C/c1ccc(-c2ccccc2[N+](=O)[O-])o1)c1ccc(F)cc1	Shiga toxin inh 64, CHX counter 43
O=C(Nc1ccc(Cl)cc1[N+](=O)[O-])c1ccc2c(c1)OCCO2	Shiga toxin inh 67, CHX counter 40
Cn1cc(S(=O)(=O)Nc2ccc3c(c2)OCCO3)cn1	Shiga toxin inh 103.1, CHX counter 44.3 (no result: NS1 function inh)
CC(C(=O)NCc1ccc(F)cc1)n1ccc2cc(S(=O)(=O)N3CCCC3)ccc21 (centres undefined)	none
Clc1ccccc1CSc1snnc1-c1ccccc1	Shiga toxin inh 64, CHX counter 38
COc1ccc(OC)c(S(=O)(=O)N/N=C\c2ccc3c(c2)OCO3)c1	Shiga toxin inh 73, CHX counter 44
C=CCOc1ccc(C2c3c(oc4ccccc4c3=O)C(=O)N2CCCN2CCOCC2)cc1 (centres undefined)	none
COCCn1c(C)cc(C(=O)Cn2nc(C(=O)O)c3ccccc3c2=O)c1C	none (no result: NS1 function inh)
COc1ccc(-c2cc3nc4n(c(=O)c3s2)CCCCC4)cc1	Shiga toxin inh 78.2, CHX counter 49.4
CCN(CC(=O)Nc1c(F)cccc1F)C(=O)C1Cc2ccccc2CN1S(=O)(=O)CC (centres undefined)	none (no result: NS1 function inh, Shiga toxin inh, CHX counter)
COc1ccc(OCC(=O)Nc2cccc(OC)c2)cc1	Shiga toxin inh 103, CHX counter 42
CSc1nc2c(cnn2-c2ccccc2)c(=O)n1N	Shiga toxin inh 91, CHX counter 28
COc1cccc(C2CCCCN2Cc2nc(-c3ccc(C)o3)oc2C)c1 (centres undefined)	Shiga toxin inh 79, CHX counter 31
Cc1cc(C)cc(NC(=O)CSc2nccn2Cc2ccco2)c1	SARS PLpro yeast inconclusive, CHX counter 21.9
N#Cc1c(N2CCN(C(=O)c3ccccc3)CC2)nc(-c2ccccc2)c2c1CCCC2	none
CC(CCCC(C)(C)O)NC(=O)c1ccc(OC2CCN(C(=O)C3CC3)CC2)cc1 (centres undefined)	none
CCOCCCNC(=O)c1cc2c(s1)-c1ccccc1SC2	Shiga toxin inh 63
O=c1c(-c2ccc(Cl)cc2)cnc2n1CCS2	Shiga toxin inh 67, CHX counter 29
CN1CCN(C(=S)SCc2nc(N)nc(Nc3ccc(F)cc3)n2)CC1	CHX counter 19
COC(=O)c1sc(-c2cccs2)cc1N	Shiga toxin inh 47, CHX counter 40
CC(NC(=O)c1ccc(Cl)s1)C1CCCO1 (centres undefined)	none
CCCC1(c2ccccc2)NC(=O)N(CC(=O)Nc2sc(-c3ccccc3)cc2C(=O)OCC)C1=O (centres undefined)	none
Cc1ccc(-n2nc3c(Cl)nnc(C)c3c2C)cc1	none
COc1cccc(NC(=O)C2CCN(C(=O)[C@@H]3Cc4ccccc4CN3C(=O)OC(C)(C)C)CC2)c1	none
CCn1cc(C(=O)OCc2ccccc2)c(=O)c2ccc(C)nc21	none
Cc1nn2c(N)c(-c3ccccc3)cnc2c1-c1ccccc1	CHX counter 17
CN(C(=O)COC(=O)/C=C/c1ccc(Cl)c(Cl)c1)c1c(N)n(Cc2ccccc2)c(=O)[nH]c1=O	none (no result: NS1 function inh, Shiga toxin inh, CHX counter)
CC(C)[C@@H](NC(=O)C1CCC(CNC(=O)[C@H](Cc2ccccc2)NC(=O)OC(C)(C)C)CC1)C(=O)O (some centres undefined)	none
CCOc1ccc(N2C(=O)Nc3ccccc3C2(O)C(=O)N2CCN(c3ccccn3)CC2)cc1 (centres undefined)	none
CC(NC(=O)Cc1ccc(S(=O)(=O)N2CCCCC2)cc1)c1ccccc1 (centres undefined)	none (no result: NS1 function inh, Shiga toxin inh, CHX counter)
COc1ccc(NC(C)=O)cc1S(=O)(=O)N1CC=C(c2ccccc2)CC1	none (no result: NS1 function inh, Shiga toxin inh, CHX counter)
CCc1ccc(N=C2N=C(N)c3ccccc32)cc1	Shiga toxin inh 54.2, CHX counter 31.8
O=C(Nc1nn(Cc2ccc(Cl)cc2)cc1Br)c1ccc(COc2ccccc2Cl)o1	none
COc1ccc(/C=N/N=C/c2ccc(OC)cc2)cc1	CHX counter 25
COc1ccc(OC)c(-n2c(SCC(=O)NCC3CCCO3)nc3ccccc3c2=O)c1 (centres undefined)	none (no result: NS1 function inh, Shiga toxin inh, CHX counter)
Cc1nc2ccc(NC(=O)c3cc([N+](=O)[O-])cc([N+](=O)[O-])c3Cl)cc2s1	none (no result: NS1 function inh)
CCn1c(-c2ccc(N(C)C)cc2)nc2ccccc21	none
CCOC(=O)Cc1c(C)nc2c(-c3ccc(OC)cc3)c(C)nn2c1C	none
COc1ccc(C(=O)NCc2ccc3c(c2)cc(C)n3C)cc1	none
Cc1cc(C=C2C(=O)c3ccccc3C2=O)c(C)n1-c1ccccc1	Shiga toxin inh 118, CHX counter 51
COc1cc(/C=N/NC(=O)COc2ccc(C)cc2)ccc1OC(=O)c1cccs1	NS1 function inh inconclusive, CHX counter 16
Cc1ccnc(NC(=O)c2ccc(OCc3c(C)noc3C)cc2)c1	none (no result: NS1 function inh, Shiga toxin inh, CHX counter)
C(=N\Nc1nc2ccccc2s1)/c1ccccn1	none
CCOC(=O)c1ccc(N=C2SC(C(=O)Nc3ccc(C(=O)O)cc3)CC(=O)N2Cc2cccs2)cc1 (centres undefined)	none (no result: NS1 function inh)
CCC(C)c1ccc(Nc2ncccc2C#N)cc1 (centres undefined)	Shiga toxin inh 69, CHX counter 38
O=C(NCCS(=O)(=O)N1CCN(c2ccccc2)CC1)c1ccccc1F	none (no result: NS1 function inh, Shiga toxin inh, CHX counter)
